Test results reported in PubChem BioAssay (NCATS).
Unmarked numbers belong to inactive results. Results filed as inconclusive are left out. The source made the active and inactive calls. Unless noted, calls follow the shape of the dose curve; as a rule, active = well fitted curve in the direction sought with a large enough effect; inconclusive = small, poorly fitted or top-dose-only effect, or another doubt; inactive = no such curve, though single readings can be large; an effect the other way counts as inactive or inconclusive.

Legend:
[1] = target: Lysosomal acid glucosylceramidase (Homo sapiens) (UniProt P04062); assay: Glucocerebrosidase-p2 (AID 348; in the data active = potency below about 10 µM; also: potency is read from the fitted curve at half-maximal effect); conditions: purified GBA, blue fluorogenic substrate, 40 min
Sequence of Lysosomal acid glucosylceramidase (Homo sapiens) (P04062 whole entry, looked up): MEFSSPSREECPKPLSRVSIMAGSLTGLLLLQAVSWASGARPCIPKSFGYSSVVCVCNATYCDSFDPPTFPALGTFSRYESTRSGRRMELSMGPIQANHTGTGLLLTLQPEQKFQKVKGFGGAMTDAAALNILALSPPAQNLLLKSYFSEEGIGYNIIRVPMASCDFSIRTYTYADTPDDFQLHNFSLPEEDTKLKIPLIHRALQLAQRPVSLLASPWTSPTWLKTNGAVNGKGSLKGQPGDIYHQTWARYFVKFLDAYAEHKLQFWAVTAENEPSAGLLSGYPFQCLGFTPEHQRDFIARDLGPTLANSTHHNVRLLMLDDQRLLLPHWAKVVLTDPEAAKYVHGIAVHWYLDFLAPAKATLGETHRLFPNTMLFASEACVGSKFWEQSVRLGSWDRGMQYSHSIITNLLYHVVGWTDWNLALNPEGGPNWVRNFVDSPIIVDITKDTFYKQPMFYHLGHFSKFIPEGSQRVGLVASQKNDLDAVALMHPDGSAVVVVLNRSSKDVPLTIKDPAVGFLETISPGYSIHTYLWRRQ
How it was run: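 Compounds titrated from 0.6 nM upwards against 0.2 nM enzyme in pH 5.9 citric acid/KH2PO4, taurocholate, tween-20; blue fluorogenic substrate 80 uM, 40 min room temperature, stopped and read Ex 365/Em 440 for AC50.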

[2] = AP1 Signaling Pathway (AID 357; active = well fitted curve in either direction with a large enough effect, not every such curve was filed as active; also: % is scaled to controls: 0 for no effect and ±100 for the full control effect); conditions: ME-180 AP-1-bla reporter, EGF-induced, beta-lactamase ratio, 5 h; at 7.69 µM (top of the series) unless noted
How it was run: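 ME-180 cells with beta-lactamase reporter under AP-1 response element, stimulated with EC50 EGF; compounds tested in titration series, 5 h at 37 °C. CCF4 substrate added 2.5 h at room temperature; 460/530 nm emission ratio gave %activity and AC50.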

[3] = target: Cytochrome P450 1A2 (Homo sapiens) (UniProt P05177); assay: p450-cyp1a2 (AID 410; calls by dose curve; also: potency is read from the fitted curve at half-maximal effect); conditions: recombinant CYP1A2, luciferin-ME demethylation, luminescence; series mostly up to 57 µM
Sequence of Cytochrome P450 1A2 (Homo sapiens) (P05177 whole entry, looked up): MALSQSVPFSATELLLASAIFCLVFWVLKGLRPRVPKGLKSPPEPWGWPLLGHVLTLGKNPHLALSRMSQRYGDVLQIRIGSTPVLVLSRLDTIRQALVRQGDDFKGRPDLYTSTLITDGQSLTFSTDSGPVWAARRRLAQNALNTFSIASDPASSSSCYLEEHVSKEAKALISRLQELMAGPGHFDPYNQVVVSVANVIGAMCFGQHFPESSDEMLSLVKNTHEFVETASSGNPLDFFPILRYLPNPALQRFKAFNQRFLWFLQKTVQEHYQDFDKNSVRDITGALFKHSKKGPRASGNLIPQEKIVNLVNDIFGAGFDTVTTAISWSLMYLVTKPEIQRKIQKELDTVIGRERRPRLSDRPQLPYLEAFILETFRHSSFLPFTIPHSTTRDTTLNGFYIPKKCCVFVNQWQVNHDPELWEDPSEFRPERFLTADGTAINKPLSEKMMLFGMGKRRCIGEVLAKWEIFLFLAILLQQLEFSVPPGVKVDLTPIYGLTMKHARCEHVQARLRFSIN
How it was run: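 Luminescent readout of luciferin formed from Luciferin-ME by human CYP1A2; data normalized against complete inhibition by 57 uM furafylline. Enzyme 20nM, substrate 100uM at Km, 100mM KPO4 buffer, 60 min reaction at room temperature.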

[4] = NFAT Signaling Pathway (AID 444; active = well fitted curve in either direction with a large enough effect, not every such curve was filed as active;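 also: carbachol stimulus at about its EC50 of 1 µM final; % is scaled to controls: 0 for no effect and ±100 for the full control effect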); conditions: Jurkat NFAT-bla M1, carbachol, beta-lactamase ratio, 5 h; at 7.69 µM (top of the series) unless noted
How it was run: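 Jurkat cells with NFAT-driven β-lactamase reporter and co-expressed M1 receptor, stimulated with carbachol (final 1 uM, ~EC50), compound titration, 5 h at 37 °C. CCF4 loaded 1 h at RT; 460/530 nm ratio gave %activity and AC50.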

[5] = target: Glucocorticoid receptor (Homo sapiens) (UniProt P04150); assay: GR-GFP Redistribution (AID 450;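 active = compounds whose dose series gives a full or clear partial fitted curve of increased nuclear translocation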; also: potency is read from the fitted curve at half-maximal effect); conditions: U2OS GR-GFP nuclear translocation, laser cytometry, 2 h
Sequence of Glucocorticoid receptor (Homo sapiens) (P04150 whole entry, looked up, the tested form may be a part): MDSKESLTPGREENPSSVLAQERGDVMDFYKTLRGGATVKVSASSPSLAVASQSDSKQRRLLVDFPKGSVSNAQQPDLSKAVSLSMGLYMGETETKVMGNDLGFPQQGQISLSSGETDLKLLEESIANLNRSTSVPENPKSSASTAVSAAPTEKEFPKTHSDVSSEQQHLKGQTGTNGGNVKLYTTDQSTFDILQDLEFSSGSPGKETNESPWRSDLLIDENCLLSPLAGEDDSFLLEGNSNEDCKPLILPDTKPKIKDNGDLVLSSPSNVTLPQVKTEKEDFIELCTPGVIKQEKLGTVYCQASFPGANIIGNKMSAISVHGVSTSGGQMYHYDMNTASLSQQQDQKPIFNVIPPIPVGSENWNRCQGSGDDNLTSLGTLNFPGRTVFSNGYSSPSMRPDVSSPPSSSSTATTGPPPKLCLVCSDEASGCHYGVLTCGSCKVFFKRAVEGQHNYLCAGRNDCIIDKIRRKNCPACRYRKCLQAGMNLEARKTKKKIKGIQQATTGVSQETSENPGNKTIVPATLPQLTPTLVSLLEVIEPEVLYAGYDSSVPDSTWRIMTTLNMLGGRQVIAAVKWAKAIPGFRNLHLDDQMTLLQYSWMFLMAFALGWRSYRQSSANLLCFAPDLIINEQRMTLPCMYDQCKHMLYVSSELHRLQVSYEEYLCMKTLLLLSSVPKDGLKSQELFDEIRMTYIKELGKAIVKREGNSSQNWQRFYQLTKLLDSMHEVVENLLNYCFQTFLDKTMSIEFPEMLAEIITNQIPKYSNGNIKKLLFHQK

[6] = target: Glucocorticoid receptor (Homo sapiens) (UniProt P04150); assay: GR-EFC Redistribution (AID 451; calls by dose curve; also: potency is read from the fitted curve at half-maximal effect); conditions: CHO-K1 GR-EFC translocation, beta-gal luminescence, 2 h
How it was run: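 CHO-K1 cells expressing nuclear EA and GR-ED fragments of b-gal; compounds titrated up to 46 uM final, 2 h at 37 C. GR nuclear translocation read as complemented b-gal luminescence after 1 h RT detection.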

[7] = target: Mitogen-activated protein kinase 10 (Mus musculus) (UniProt Q61831); assay: JNK3 AlphaScreen Assay (AID 530; active = well fitted curve in either direction with a large enough effect, not every such curve was filed as active;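 also: kinase came from lysate of stimulated human HepG2 cells; signal reports phosphorylation of biotinylated GST-cJun 1-79 at Ser73 with 10 µM ATP; % is scaled to controls: 0 for no effect and ±100 for the full control effect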); conditions: JNK3 lysate, c-Jun phosphorylation; series mostly up to 57.1 µM
How it was run: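 Pre-activated (IL-1β/TNFα) JNK3 in HepG2 lysates phosphorylates biotin-GST-cJun(1-79), 10 uM ATP; anti-phospho-cJun(Ser73) AlphaScreen read at room temperature, pH 7.6 Tris buffer. Compounds pre-incubated 15 min as titrations.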

[8] = target: 3',5'-cyclic-AMP phosphodiesterase 4B (Homo sapiens) (UniProt Q07343); assay: qHTS Assay for Inhibitors of PDE-IV (AID 607; active = well fitted activation curve with a large enough effect in the main read-out, with a control signal flat, not every such curve was filed as active; also: % of control where 0% means no effect); conditions: HEK293 ACTOne CNG channel cells, membrane potential fluorescence; series mostly up to 22.9 µM
Sequence of 3',5'-cyclic-AMP phosphodiesterase 4B (Homo sapiens) (Q07343 whole entry, looked up): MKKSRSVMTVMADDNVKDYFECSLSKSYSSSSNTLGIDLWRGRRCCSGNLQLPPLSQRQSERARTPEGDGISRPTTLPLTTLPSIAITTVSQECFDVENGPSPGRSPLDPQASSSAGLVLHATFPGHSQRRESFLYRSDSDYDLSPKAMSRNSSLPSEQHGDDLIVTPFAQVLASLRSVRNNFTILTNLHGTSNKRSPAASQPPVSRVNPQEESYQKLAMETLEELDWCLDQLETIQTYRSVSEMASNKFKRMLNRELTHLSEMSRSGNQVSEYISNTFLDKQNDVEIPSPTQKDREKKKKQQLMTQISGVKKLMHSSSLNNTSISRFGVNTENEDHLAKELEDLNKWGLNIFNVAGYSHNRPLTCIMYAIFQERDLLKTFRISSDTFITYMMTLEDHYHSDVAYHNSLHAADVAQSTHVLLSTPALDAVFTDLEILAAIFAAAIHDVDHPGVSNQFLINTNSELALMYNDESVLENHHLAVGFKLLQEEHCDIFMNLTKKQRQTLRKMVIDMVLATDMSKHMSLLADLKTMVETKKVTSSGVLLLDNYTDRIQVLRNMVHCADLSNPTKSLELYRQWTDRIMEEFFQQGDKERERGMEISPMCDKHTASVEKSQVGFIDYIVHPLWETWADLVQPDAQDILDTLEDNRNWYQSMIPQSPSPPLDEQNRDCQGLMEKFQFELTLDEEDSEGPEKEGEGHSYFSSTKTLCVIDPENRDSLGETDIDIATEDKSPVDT
How it was run: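 Cell-based read-out of cAMP via a modified cyclic nucleotide-gated channel and membrane potential dye (535/590 nm) in HEK293 cells expressing PDE4 endogenously. Compounds tested up to 22.9 uM final; 100 uM RO 20-1724 reference.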

[9] = target: Cytochrome P450 3A4 (Homo sapiens) (UniProt P08684); assay: qHTS Assay for Activators of Cytochrome P450 3A4 (AID 885); conditions: recombinant CYP3A4, Luciferin-PPXE luminescence, 60 min; series mostly up to 57.1 µM; also: nearly all actives have a fitted effect of over 65% in size
Sequence of Cytochrome P450 3A4 (Homo sapiens) (P08684 whole entry, looked up): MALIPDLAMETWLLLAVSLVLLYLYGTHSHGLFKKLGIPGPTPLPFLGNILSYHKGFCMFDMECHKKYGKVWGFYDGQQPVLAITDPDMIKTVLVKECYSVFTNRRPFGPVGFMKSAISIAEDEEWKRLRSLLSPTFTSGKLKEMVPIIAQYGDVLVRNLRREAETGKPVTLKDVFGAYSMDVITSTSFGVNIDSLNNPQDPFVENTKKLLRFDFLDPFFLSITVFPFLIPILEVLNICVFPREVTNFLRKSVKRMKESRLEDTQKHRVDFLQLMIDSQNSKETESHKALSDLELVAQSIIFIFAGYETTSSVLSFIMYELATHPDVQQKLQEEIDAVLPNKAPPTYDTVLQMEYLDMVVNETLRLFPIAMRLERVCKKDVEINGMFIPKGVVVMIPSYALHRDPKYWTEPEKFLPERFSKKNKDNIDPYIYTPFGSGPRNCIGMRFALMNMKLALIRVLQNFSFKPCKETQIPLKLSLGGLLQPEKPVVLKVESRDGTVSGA
How it was run: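 Signal was normalized against complete inhibition by 57 uM ketoconazole. The reaction used 20nM CYP3A4 with 25uM Luciferin-PPXE, 10-min compound preincubation and a 60-min NADPH-supported step at RT.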

[10] = target: Dual specificity protein kinase CLK4 (Homo sapiens) (UniProt Q9HAZ1); assay: qHTS Assay for Inhibitors of CDC-like Kinase 4 (ADP-Glo Assay) (AID 1771); conditions: recombinant CLK4, ADP-Glo luminescence; series mostly up to 80 µM; also: nearly all actives have a fitted effect of over 70% in size; also: potency is read from the fitted curve at half-maximal effect
Sequence of Dual specificity protein kinase CLK4 (Homo sapiens) (Q9HAZ1 whole entry, looked up): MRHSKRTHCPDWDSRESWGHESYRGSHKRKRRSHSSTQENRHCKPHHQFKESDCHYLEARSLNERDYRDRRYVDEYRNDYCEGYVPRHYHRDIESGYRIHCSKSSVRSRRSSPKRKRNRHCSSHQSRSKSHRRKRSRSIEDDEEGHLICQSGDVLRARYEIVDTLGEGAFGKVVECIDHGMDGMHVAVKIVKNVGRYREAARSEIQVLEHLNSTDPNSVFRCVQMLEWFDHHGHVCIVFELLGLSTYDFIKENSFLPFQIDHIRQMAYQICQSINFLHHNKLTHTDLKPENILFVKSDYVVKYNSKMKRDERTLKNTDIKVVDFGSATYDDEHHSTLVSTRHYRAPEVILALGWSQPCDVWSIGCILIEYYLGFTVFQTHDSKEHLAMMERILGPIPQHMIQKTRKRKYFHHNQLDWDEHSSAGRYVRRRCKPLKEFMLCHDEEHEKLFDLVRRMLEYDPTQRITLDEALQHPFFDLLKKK
How it was run: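 Luminescence from ADP-Glo reports ADP produced by 25 nM Clk4 acting on 100 uM RS repeat peptide with 1 uM ATP over 1 hr at room temperature; residual ATP is depleted before ADP is converted to ATP for detection.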

[11] = target: Dual specificity protein kinase CLK4 (Homo sapiens) (UniProt Q9HAZ1); assay: qHTS Assay for Inhibitors of CDC-like Kinase 4 (ADP-FP Assay) (AID 1795); conditions: Transcreener ADP fluorescence polarization; series mostly up to 50 µM; also: nearly all actives have a fitted effect of over 60% in size; also: potency is read from the fitted curve at half-maximal effect
How it was run: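 Recombinant human Clk4 (6.25 nM) phosphorylated RS repeat peptide (100 uM) with 1 uM ATP in Tris pH 7.5/MgCl2/EGTA/DTT/Triton buffer for one hour. ADP was quantified by Transcreener competitive fluorescence polarization against an ADP calibration curve.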

[12] = target: Ubiquitin carboxyl-terminal hydrolase 1 (Homo sapiens) (UniProt O94782); assay: Inhibitors of USP1/UAF1: Pilot qHTS (AID 504865); conditions: purified USP1/UAF1, Ub-rhodamine cleavage fluorescence; series mostly up to 54.9 µM; also: nearly all actives have a fitted effect of over 35% in size; also: potency is read from the fitted curve at half-maximal effect
Sequence of Ubiquitin carboxyl-terminal hydrolase 1 (Homo sapiens) (O94782 whole entry, looked up): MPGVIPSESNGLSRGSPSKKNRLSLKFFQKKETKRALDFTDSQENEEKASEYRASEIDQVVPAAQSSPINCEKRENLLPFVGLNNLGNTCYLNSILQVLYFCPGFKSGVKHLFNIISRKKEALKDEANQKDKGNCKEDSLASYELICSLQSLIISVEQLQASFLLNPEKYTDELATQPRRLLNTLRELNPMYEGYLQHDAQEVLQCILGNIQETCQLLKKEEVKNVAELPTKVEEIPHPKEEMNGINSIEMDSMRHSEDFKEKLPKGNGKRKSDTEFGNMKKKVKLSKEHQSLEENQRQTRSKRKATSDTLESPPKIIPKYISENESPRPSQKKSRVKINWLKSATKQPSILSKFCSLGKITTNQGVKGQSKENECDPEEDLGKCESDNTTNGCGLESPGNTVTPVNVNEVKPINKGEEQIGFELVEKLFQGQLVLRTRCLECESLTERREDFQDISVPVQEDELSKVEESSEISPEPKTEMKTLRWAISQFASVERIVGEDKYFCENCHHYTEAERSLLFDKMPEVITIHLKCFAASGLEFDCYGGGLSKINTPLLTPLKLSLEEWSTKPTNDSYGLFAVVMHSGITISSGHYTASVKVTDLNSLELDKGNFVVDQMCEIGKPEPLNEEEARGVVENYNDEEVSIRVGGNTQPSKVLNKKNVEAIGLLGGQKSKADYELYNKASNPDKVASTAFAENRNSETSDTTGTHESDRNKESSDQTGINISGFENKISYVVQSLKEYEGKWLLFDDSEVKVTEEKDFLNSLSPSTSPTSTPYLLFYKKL
How it was run: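 USP1/UAF1 complex (1nM) preincubated with compound 15 min at room temperature, then Ub-Rho substrate (150nM final) added. Fluorescence read kinetically at 480/540 nm, 6 reads every 60 seconds. Buffer: 50mM HEPES pH 7.8, 0.5mM EDTA, 0.1 mg/ml BSA, 1mM TCEP, 0.01% Tween-20.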

[13] = Primary qHTS for small molecule stabilizers of the endoplasmic reticulum resident proteome: Secreted ER Calcium Modulated Protein (SERCaMP) assay (AID 1508630); conditions: SH-SY5Y GLuc-SERCaMP (Gaussia luciferase released on ER calcium loss) secretion, thapsigargin, luminescence; series mostly up to 38.4 µM; also: % is scaled to controls: 0 for no effect and ±100 for the full control effect
How it was run: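 GLuc-SERCaMP-expressing SH-SY5Y cells, pretreated 16 h with compound, are challenged with thapsigargin to empty ER calcium stores; after 4 h, coelenterazine is added directly to the medium and luminescence is imaged.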

[14] = Stat Signaling Pathway (AID 446; active = well fitted curve in either direction with a large enough effect, not every such curve was filed as active); conditions: ME-180 SIE beta-lactamase reporter, IL-6 stimulated, 5 h; at 7.69 µM (top of the series) unless noted
How it was run: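 Reporter line: ME-180 cervical carcinoma, SIE-beta-lactamase. Treatment: compound with 40 pM IL-6, 5 hrs, 37 C, in low-serum OPTI-MEM with 10 mM HEPES pH 7.3. Detection: 460/530 nm fluorescence.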

[15] = target: Cytochrome P450 3A4 (Homo sapiens) (UniProt P08684); assay: qHTS Assay for Inhibitors and Substrates of Cytochrome P450 3A4 (AID 884); conditions: recombinant CYP3A4, Luciferin-PPXE luminescence; series mostly up to 57.1 µM; also: potency is read from the fitted curve at half-maximal effect; nearly all actives have a fitted effect of over 50% in size
How it was run: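 20 nM human CYP3A4 with 25 uM Luciferin-PPXE (at KM) in 200 mM KPO4, preincubated 10 min with compound; NADPH regeneration started a 60 min RT reaction. Luciferin detected by luminescence, normalized to 57 uM ketoconazole as full inhibition.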

[16] = target: Cytochrome P450 2C19 (Homo sapiens) (UniProt P33261); assay: qHTS Assay for Inhibitors and Substrates of Cytochrome P450 2C19 (AID 899); conditions: recombinant CYP2C19, luciferin-H EGE luminescence; series mostly up to 57.1 µM; also: potency is read from the fitted curve at half-maximal effect; nearly all actives have a fitted effect of over 60% in size
Sequence of Cytochrome P450 2C19 (Homo sapiens) (P33261 whole entry, looked up): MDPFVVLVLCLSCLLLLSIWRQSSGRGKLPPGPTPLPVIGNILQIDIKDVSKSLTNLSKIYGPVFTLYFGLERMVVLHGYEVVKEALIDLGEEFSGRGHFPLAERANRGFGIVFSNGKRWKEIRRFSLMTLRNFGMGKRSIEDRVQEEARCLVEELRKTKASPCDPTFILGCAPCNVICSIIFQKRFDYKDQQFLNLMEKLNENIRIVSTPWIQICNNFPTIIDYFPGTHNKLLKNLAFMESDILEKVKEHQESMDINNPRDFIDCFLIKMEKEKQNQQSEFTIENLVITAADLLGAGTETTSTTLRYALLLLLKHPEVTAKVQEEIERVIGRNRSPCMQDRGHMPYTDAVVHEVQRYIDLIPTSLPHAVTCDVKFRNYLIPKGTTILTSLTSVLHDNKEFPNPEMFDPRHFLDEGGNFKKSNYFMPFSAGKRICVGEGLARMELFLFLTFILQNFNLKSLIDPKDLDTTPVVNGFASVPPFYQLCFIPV
How it was run: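 Luminescent read-out of luciferin formed from Luciferin-H EGE (10uM, equal to KM). Enzyme 5nM in 50mM KPO4; compound added, 10 min at 37C, then NADPH regenerating system for 60 min at 37C. Full inhibition defined by 57uM ketoconazole.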

[17] = target: Dual specificity protein kinase CLK4 (Homo sapiens) (UniProt Q9HAZ1); assay: qHTS Assay for Inhibitors of CDC-like Kinase 4 (Kinase-Glo Assay) (AID 1770); conditions: recombinant Clk4, Kinase-Glo ATP depletion luminescence; series mostly up to 66.7 µM; also: nearly all actives have a fitted effect of over 65% in size; also: potency is read from the fitted curve at half-maximal effect
How it was run: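 Recombinant human Clk4 (25 nM) phosphorylated RS repeat peptide (100 uM) with 1 uM ATP in Tris pH 7.5/MgCl2/EGTA/DTT/Triton buffer for 4.5 h at room temperature. Residual ATP was quantified by Kinase-Glo luciferase luminescence.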

[18] = target: Cytochrome P450 2D6 (Homo sapiens) (UniProt P10635); assay: qHTS Assay for Inhibitors and Substrates of Cytochrome P450 2D6 (AID 891); conditions: recombinant CYP2D6, luciferin-ME EGE luminescence; series mostly up to 57.1 µM; also: potency is read from the fitted curve at half-maximal effect; nearly all actives have a fitted effect of over 60% in size
How it was run: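 Human CYP2D6 (5 nM) with 30 uM Luciferin-ME EGE (at Km) in 100 mM KPO4, compound preincubated 10 min, then NADPH regeneration system for 60 min at room temperature. Luciferin read by luminescence; normalized to 1.43 uM quinidine.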

| Compound | Potency [1] | activity change, negative = inhibition [2] | Potency [3] | activity change, negative = inhibition [4] | Potency [5] | Potency [6] | Potency [7] | Potency [8] | Potency [9] | Potency [10] | Potency [11] | Potency [12] | outcome [13] | activity, negative = inhibition [14] | Potency [15] | Potency [16] | Potency [17] | Potency [18] |
| --- | --- | --- | --- | --- | --- | --- | --- | --- | --- | --- | --- | --- | --- | --- | --- | --- | --- | --- |
| COc1cccc(Cn2c(=O)cnc3cnc(OC)nc32)c1 | > 11.4 µM | 17.7% | 12.6 µM (active) | 20% | > 9.22 µM | > 46 µM | inactive | inactive | inactive | inactive | inactive | inactive | inactive | – | – | – | – | – |
| N#Cc1cccc(-c2cncnc2NCc2cccnc2)c1 | > 11.4 µM | 13% | 5.01 µM (active) | -3.61% | > 46 µM | > 46 µM | inactive | inactive | inactive | – | – | inactive | inactive | 6.63% | 1.26 µM (active) | 3.98 µM (active) | inactive | – |
| COc1ccc(CNc2cc(-c3ccccc3OC)ncn2)c(OC)c1 | > 11.4 µM | -6.46% | – | 17.7% | > 46 µM | > 46 µM | inactive | inactive | inactive | inactive | inactive | inactive | inactive | 5.25% | 6.31 µM (active) | 2 µM (active) | – | – |
| Cn1c(=O)c(-c2ccccc2)nc2cnc(Nc3ccccc3)nc21 | > 11.4 µM | 6.58% | 15.8 µM (active) | -7.03% | > 9.22 µM | > 46 µM | inactive | – | – | inactive | inactive | inactive | inactive | 8.87% | – | – | – | – |
| Cc1cnc(CNc2nc(-c3ccccc3C)nc3ccccc23)cn1 | > 11.4 µM | -8.73% | 3.16 µM (active) | -6.95% | > 46 µM | > 46 µM | inactive | inactive | inactive | inactive | inactive | inactive | inactive | -5.75% | – | – | – | – |
| COc1ccc2[nH]cc(CCNc3ccnc(-c4c(C)noc4C)n3)c2c1 | > 11.4 µM | -4.62% | 2 µM (active) | 9.64% | > 46 µM | > 46 µM | inactive | inactive | inactive | inactive | inactive | inactive | inactive | -5.35% | 2.51 µM (active) | 1.58 µM (active) | – | – |
| c1cn(-c2cc(-c3ccc4c(c3)OCO4)ncn2)cn1 | > 11.4 µM | 13.6% | – | 13.4% | > 46 µM | > 46 µM | inactive | inactive | – | 2.82 µM (active) | 2 µM (active) | 17.8 µM (active) | inactive | 6.1% | – | – | – | – |
| COc1ccccc1CNc1ccnc(-c2c(C)noc2C)n1 | > 11.4 µM | 18% | 0.398 µM (active) | -13.8% | > 46 µM | > 46 µM | inactive | – | inactive | inactive | inactive | – | inactive | -17.2% | 5.01 µM (active) | – | – | – |
| CNc1nc(-c2ccccc2C)nc2ccccc12 | 8.72 µM (active) | 8.12% | 0.501 µM (active) | 3.1% | > 46 µM | > 46 µM | inactive | inactive | inactive | 12.6 µM (active) | 14.1 µM (active) | inactive | inactive | 9% | – | – | – | – |
| CN(C)c1ccc(-c2nc(-n3ccnc3)c3ccccc3n2)cc1 | 8.28 µM (active) | – | 0.316 µM (active) | – | > 46 µM | > 46 µM | inactive | inactive | inactive | – | – | inactive | inactive | -23.3% | 0.631 µM (active) | 2.51 µM (active) | 7.94 µM (active) | 7.94 µM (active) |
| COc1ncc2nc(-c3cn(C)c4ccccc34)c(=O)n(CCC#N)c2n1 | > 11.4 µM | -17.8% | 5.01 µM (active) | -2.23% | > 9.22 µM | > 46 µM | inactive | inactive | inactive | inactive | inactive | inactive | inactive | -7.24% | 6.31 µM (active) | – | – | – |
| COc1ncc2nc(CCc3ccccc3)c(=O)n(CCc3ccccc3)c2n1 | > 11.4 µM | -0.194% | 3.98 µM (active) | -0.888% | > 9.22 µM | > 46 µM | inactive | – | inactive | inactive | inactive | inactive | inactive | -1.74% | 3.16 µM (active) | 7.94 µM (active) | – | – |
